Bioassay records: PubChem, National Center for Advancing Translational Sciences (NCATS)
This is a sample that favours compounds with a hit; in the whole collection about 9% have one here.
HttQ103 aggreg: qHTS Multiplex Assay to Identify Dual Action Probes in a Cell Model of Huntington: Aggregate Formation (GFP); PC12 HttQ103-GFP aggregates, Acumen cytometry, 40 h; AID 1688, 2009; Potency, µM (doses to about 46.1 µM), most hits filed as inhibitors; 220,000 tested, 1.1% active; also: nearly all actives have a fitted effect of over 60% in size
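Read-out: GFP aggregate count by laser scanning cytometer (488 nm excitation, 500-530 nm emission, 1–25 µm objects >6 SD above background). Cells: PC12, inducible HTTex1-Q103-GFP, 100 nM tebufenozide; compounds titrated.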
ALDH1A1 block: qHTS Assay for Inhibitors of Aldehyde Dehydrogenase 1 (ALDH1A1); Aldehyde dehydrogenase 1A1 (Homo sapiens), P00352; Purified ALDH1A1, NADH fluorescence, propionaldehyde substrate; Potency, µM (titrated, usually from 75.3 µM), usual class: inhibitors; 220,000 tested, 7.3% active; AID 1030, 2008; active = well fitted inhibition curve with a large enough effect, not every such curve was filed as active; inconclusive = small, poorly fitted or top-dose-only effect, or another doubt; inactive = no such curve, though single readings can be large or run the other way
HPGD block: qHTS Assay for Inhibitors of HPGD (15-Hydroxyprostaglandin Dehydrogenase) | Potency, µM, hits mostly inhibitors | AID 894, 2007 | 150,000 tested, 4.3% active | purified HPGD, NADH fluorescence kinetic, PGE2 substrate | 15-hydroxyprostaglandin dehydrogenase [NAD(+)] (Homo sapiens), P15428; active = well fitted inhibition curve with a large enough effect, not every such curve was filed as active; inconclusive = small, poorly fitted or top-dose-only effect, or another doubt; inactive = no such curve, though single readings can be large or run the other way
Target sequence (P15428 whole entry, looked up): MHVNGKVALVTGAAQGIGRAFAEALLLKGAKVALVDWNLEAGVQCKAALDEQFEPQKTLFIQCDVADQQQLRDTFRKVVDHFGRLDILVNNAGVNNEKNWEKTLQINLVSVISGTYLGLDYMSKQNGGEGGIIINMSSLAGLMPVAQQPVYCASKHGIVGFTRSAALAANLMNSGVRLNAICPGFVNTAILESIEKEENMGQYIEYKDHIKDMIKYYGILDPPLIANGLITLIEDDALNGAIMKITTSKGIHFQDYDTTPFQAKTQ
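20 nM HPGD preincubated 15 min at room temperature with compound in 50 mM Tris-HCl pH 8, 0.01% Tween 20. Started with 1 mM NAD+ and 30 uM prostaglandin E2; NADH fluorescence (360/450 nm) read 5 times over 30-s intervals, last minus first.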
Lamin A splicing: qHTS Assay for Modulators of Lamin A Splicing. HeLa LMNA splicing GFP/RFP minigene ratio, 48 h. Potency, µM (doses to about 46.1 µM), usual class: inhibitors. 200,000 tested, 0.01% active; active = well fitted inhibition curve with a large enough effect in the signal ratio, with a control signal flat, not every such curve was filed as active; inconclusive = small, poorly fitted or top-dose-only effect, or effect the other way, or a change in a side signal; the % refers to the signal ratio
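S3 HeLa stable clones carrying a lamin A-EGFP splicing minigene plus DsRed2 were seeded at 600 cells/well in Opti-MEM with 2% FBS, pin-dosed and incubated 48 h at 37°C. Acumen cytometry (488 nm) gave the GFP/RFP total-intensity ratio.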
HTT ATP protect: qHTS Multiplex Assay to Identify Dual Action Probes in a Cell Model of Huntington: Cytoprotection (ATP) | PC12 HTT-Q103 induced, cytoprotection, ATP luminescence, 40 h | Potency, µM (doses to about 56.4 µM), actives largely listed as activators | 230,000 tested, 0.14% active | AID 1471, 2008; also: nearly all actives have a fitted effect of over 45% in size
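Stable PC12 Q103-GFP cells in serum-supplemented, phenol red-free DMEM; induction by tebufenozide at 100 nM final; compound dose series; cell viability quantified luminescently from ATP.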
Luc counter: Counterscreen for Luciferase (Kinase-Glo TM) Inhibition; Luciferin 4-monooxygenase (Photuris pensylvanica), Q27757; Kinase-Glo luciferase, ATP luminescence, 8 min; Potency, µM (doses to about 38.3 µM), usual class: inhibitors; 200,000 tested, 0.28% active; also: nearly all actives have a fitted effect of over 60% in size
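Light output from Kinase-Glo luciferase with luciferin and 10 uM ATP in 50 mM imidazole pH 7.2, KCl, MgCl2, Tween 20, BSA; compound pin-delivered, 8-min ambient incubation, then luminescence read.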
Hits are given with their value; - = inactive; ? = inconclusive; . = not tested or not shown; [ ] = remark or other dose. Unless noted, calls follow the shape of the dose curve; as a rule, active = well fitted curve in the direction sought with a large enough effect; inconclusive = small, poorly fitted or top-dose-only effect, or another doubt; inactive = no such curve, though single readings can be large; an effect the other way counts as inactive or inconclusive.

SMILES	HttQ103 aggreg	ALDH1A1 block	HPGD block	Lamin A splicing	HTT ATP protect	Luc counter
O=C(NC1=NCCS1)c1ccc(N2CCCC2=O)cc1	-	-	.	-	-[10 µM]	-
O=C(On1c(-c2ccccc2)nc2ccccc2c1=O)c1ccco1	-	8.9µM	?	-	-	-
Cc1ccc(C)c(NC(=O)C2CCCN2C(=O)NC2CCCCC2)c1 (configuration not stated)	-[9.22 µM]	-	.	-	-[10 µM]	-
Cc1ccc(S(=O)(=O)c2cn(Cc3cccc(F)c3)c3cc(N4CCCC4)c(F)cc3c2=O)cc1	.	.	.	-	.	.
CCOC(=O)c1sc2nc(-c3ccco3)c3c(c2c1N)CC(C)(C)OC3	-	?	?	-	-	-
CCOc1cc(CNc2ccccc2)cc(Br)c1OCC(=O)NC(C)(C)C	35µM	?	-	-	-	-
O=C(Nc1ccc(S(=O)(=O)NC2CCCC2)cc1)c1cnccn1	-	?	7.9µM	-	-[10 µM]	-
COc1ccc(N=C2SC(CC(=O)Nc3ccccc3)C(=O)N2CCc2ccccn2)cc1 (configuration not stated)	-	-	-	-	.	-
O=C(Cn1cnc([N+](=O)[O-])n1)N/N=C/c1cc(Cl)ccc1O	11.2µM	-	.	?	-	-
Cc1cc(-n2c(C)cc(C(=O)CSc3nnc4sc5ccccc5n34)c2C)no1	-	-	-	-	-	-
O=C(c1cc(-c2ccncc2)nc2ccc(Cl)cc12)N1CCN(C(=O)C2CCCO2)CC1 (configuration not stated)	-	-	-	-	-[0.074 µM]	-
COc1ccc(C2C(C(C)=O)=C(O)C(=O)N2CCN(C)C)cc1OC (configuration not stated)	-	-	-	-	-	-
Cc1nc2[nH]c(=S)[nH]c2cc1Br	-	18µM	?	?	-	-
COC(=O)CCCC1=CC2=CC(=O)C(C)(OC(=O)c3cnc4ccccc4n3)C(=O)C2=CO1 (configuration not stated)	.	-	-	.	-	-
COc1cc(-c2nnc3sc(C4CCCCC4)nn23)cc(OC)c1OC	?	?	?	-	-[0.074 µM]	-
Cn1c2c(c(=O)n(C)c1=O)C(CC(=O)Nc1ccccc1)C(=O)N2 (configuration not stated)	5µM	-	-	-	-[0.074 µM]	-
O=c1c2c(ncn2C2CCCC2)n(Cc2ccccc2)c(=O)n1CCOc1ccccc1	-	-	-	?	-[10 µM]	-
O=C1C2C3C=CC(C4CC34)C2C(=O)N1Cc1ccco1 (configuration not stated)	-	22µM	-	-	-[10 µM]	-
CN(C)CCNC(=O)/C(=C/c1ccc(-c2cccc([N+](=O)[O-])c2)o1)NC(=O)c1ccccc1	-	?	-	-	-[10 µM]	-
CSc1ccc(C(=O)C2CCCN(C(=O)c3cccnc3SC)C2)cc1 (configuration not stated)	-[9.22 µM]	-	.	-	-[10 µM]	-
Cc1cc2nc(-c3ccco3)cc(C(F)(F)F)n2n1	-	14.1µM	-	-	-[10 µM]	-
COc1ccc(S(=O)(=O)Nc2ccc(S(=O)(=O)N3CCCCC3)cc2)cc1	-	0.35µM	-	-	-	-
CSc1nnc(-c2ccccc2Cl)o1	-	-	32µM	-	-	-
COc1cc(C(=O)NC(c2ccccc2)c2ccccc2)cc(Cl)c1OC	-	2µM	-	-	-[10 µM]	-
CN1C(=S)SC(/[N+]([O-])=C/c2ccc(Cl)cc2)C1(C)C (configuration not stated)	-[9.22 µM]	.	.	.	-[10 µM]	.
SMILES	HttQ103 aggreg	ALDH1A1 block	HPGD block	Lamin A splicing	HTT ATP protect	Luc counter
COC(=O)c1sccc1NC(=S)N1CCN(c2ccccc2)CC1	-	-	-	?	-[10 µM]	-
Cn1cc(Br)c(-c2cccc(NC(=O)CC(C)(C)CC(=O)O)c2)n1	-[9.22 µM]	?	.	.	-[10 µM]	.
Cc1cc(/C=C2\SC(=S)N(Cc3ccco3)C2=O)c(C)n1-c1ccccc1	-	0.0891µM	?	?	.	-
O=c1cc(-c2ccccc2)[nH]c2nc3ccccc3n12	-	?	?	?	-[10 µM]	13µM
C[Si](C)(C)C#Cc1ccccc1NC(=S)Nc1ccccc1	.	13µM	?	.	-	-
COCc1nnc(NC(=O)CSc2ccc(C)cc2)s1	-	20µM	28µM	-	-	-
